Among the data in PubChem BioAssay AID2157 (National Center for Advancing Translational Sciences (NCATS), 2009) are max response and Potency values, retold here.

Each structure is given as a SMILES string. Records with an inconclusive call do not appear. Active and inactive are the calls of the source. Calls follow the shape of the dose curve; as a rule, active = well fitted inhibition curve with a large enough effect; inconclusive = small, poorly fitted or top-dose-only effect; inactive = no such curve, though single readings can be large or run the other way.

The target in the experiment is Polyunsaturated fatty acid lipoxygenase ALOX15 (Homo sapiens) (UniProt P16050). Kind of experiment: Confirmation qHTS Assay for Inhibitors of 15-hLO (15-human lipoxygenase). Conditions: purified enzyme, xylenol orange hydroperoxide absorbance; max response: active compounds read low. The source says: Assay Provider: Holman, T.R., University of California, Santa Cruz Screening Center PI: Austin, Christopher P. Screening Center: NIH Chemical Genomics Center Human lipoxygenase 15hLO-1 is a member of the closely related lipoxygenase family of enzymes which catalyze the site-specific oxidation of arachidonic acid to various hormone precursor molecules and as such is a candidate for drug development in a variety of disease areas, such as cancer and inflammation. Inhibition of 15hLO-1 activity was screened by utilizing arachidonic acid as a substrate. The extent of hydroperoxide product formation was measured by a secondary chromogenic reaction in which xylenol orange (XO, Sigma-Aldrich, cat. number 39,818-7) reacts with the ferric ions produced from the reaction between the hydroperoxide and ferrous ions. The Fe(III)-XO complex is characterized with red-shifted absorbance at 560 nm. A purified preparation of human 15hLO-1 was supplied by Professor Ted Holman, University of California, Santa Cruz. This assay includes some confirmation and follow-up compounds for related primary screening assay AID 887.
Polyunsaturated fatty acid lipoxygenase ALOX15 (Homo sapiens), sequence (P16050 whole entry, looked up): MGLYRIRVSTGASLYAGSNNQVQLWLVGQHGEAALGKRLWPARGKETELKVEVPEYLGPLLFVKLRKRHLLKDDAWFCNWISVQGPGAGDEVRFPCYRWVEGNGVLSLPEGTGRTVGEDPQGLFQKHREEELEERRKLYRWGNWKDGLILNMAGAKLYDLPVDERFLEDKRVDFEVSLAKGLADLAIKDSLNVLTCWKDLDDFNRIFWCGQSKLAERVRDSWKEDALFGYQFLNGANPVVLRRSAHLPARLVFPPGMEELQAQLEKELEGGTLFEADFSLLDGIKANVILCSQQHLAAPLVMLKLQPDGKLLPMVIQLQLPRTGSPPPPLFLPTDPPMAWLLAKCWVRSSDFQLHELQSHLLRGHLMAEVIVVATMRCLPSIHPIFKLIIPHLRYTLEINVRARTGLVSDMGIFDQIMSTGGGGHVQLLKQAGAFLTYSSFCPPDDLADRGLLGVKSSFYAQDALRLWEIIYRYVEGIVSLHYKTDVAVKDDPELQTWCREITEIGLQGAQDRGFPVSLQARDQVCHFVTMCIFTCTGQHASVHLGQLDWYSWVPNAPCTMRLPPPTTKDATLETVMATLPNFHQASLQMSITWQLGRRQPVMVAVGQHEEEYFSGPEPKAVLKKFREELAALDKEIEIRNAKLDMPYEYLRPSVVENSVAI
Assay Protocol: Buffer: 25 mM Hepes pH 7.5, 0.01% Triton X-100. Reagents/Controls: Buffer in columns 3 and 4 as negative control (no enzyme). Substrate solution: 50 uM arachidonic acid (Sigma-Aldrich, St. Louis, MO) final concentration dispensed throughout the plate. Enzyme: 40 nM 15hLO-1 final concentration in columns 1, 2, 5-48. Column 1 is neutral (100% activity). Column 2 contained pin-transferred titration of NDGA (nordihidroguaiaretic acid, Sigma-Aldrich, N 5023, top concentration 10 mM in DMSO, then 1:2 dilution in duplicate). (Dilution factor: 23 nL into 4 uL.) Chromogenic detection reagent (divalent iron/xylenol orange, Fe-XO): 200 uM xylenol orange plus 300 uM ferrous ammonium sulfate prepared freshly in 50 mM sulfuric acid. Assay Steps: Three uL of enzyme were dispensed to 1536-well Greiner black clear bottom plates. Compounds and controls (23 nL) were transferred via Kalypsys PinTool. The plates were incubated for 15 min at room temperature, and then 1 uL of substrate solution was added to start the reaction. After room temperature incubation for 6 minutes, 4 uL of Fe-XO solution was added to each well followed by a short spin (1000 rpm, 15 sec) and the plates were then incubated for 30 min. The absorbance at 405 and 573 nm were measured using ViewLux (Perkin-Elmer) High-throughput CCD imager and absorbance protocol settings. The 573-to-405 absorbance ratio was used to compute reaction progress.
With `CCCC(=O)NC(c1ccco1)c1cc(Cl)c2cccnc2c1O` (configuration not stated), the max response was -17.9% (inactive).

As to `COCCSc1ccccc1C(=O)NCc1ccco1`, the max response is -26.5% (inactive).

For the compound `Oc1ccc2ccccc2c1CNc1cnc2ccccc2c1`, the Potency is 14.1 µM (active).

As for `CCOC(=O)c1c(NC(=O)CN2CCOCC2)sc2c1CCCC2`, the Potency was 31.6 µM (active).

As for `Clc1ccc(NNc2ccnc3cc(Cl)ccc23)cc1`, the max response is -9.48% (inactive).

With `O=C(Nc1cccc(F)c1)N1CCCC2(CCN(C(=O)c3ccco3)CC2)C1`, the max response was -7.24% (inactive).

Turning to `Cc1noc(C)c1-c1nc(N(C)Cc2ccco2)c2ccccc2n1`, the max response was -25.4% (inactive).

For the compound `O=C(Nc1nnc(-c2ccco2)s1)C1CCCCC1`, the max response was -11.3% (inactive).

`Cc1ccc(-c2ccc(/C=C3\C(=O)ON=C3c3ccccc3)o2)c([N+](=O)[O-])c1`: the Potency was 2.51 µM (active).

Turning to `O=C(C1=C(O)C(=O)N(Cc2ccco2)C1c1cccnc1)c1cc2ccccc2o1` (configuration not stated), the max response was -10.1% (inactive).

Take `Cc1cc(/C=N/NC(=O)Cn2c3ccccc3c(=O)c3ccccc32)c(C)n1-c1ccccc1`: the Potency is 11.2 µM (active).

Consider `CN(C)CCC(=O)c1ccc(Cl)cc1`, for which the max response was -16.6% (inactive).

`Cc1cccc(CNc2ncnc3ccc(-c4ccc5c(c4)OCO5)cc23)c1`: the max response is -24.2% (inactive).

With `O=C(c1ccncc1)N1CCC2(CCCN(Cc3nccs3)C2)CC1`, the max response is -6.92% (inactive).

On to `O=C(Cc1cc(=O)[nH][nH]1)N/N=C/C=C/c1ccccc1`, for which the max response is -11.2% (inactive).

Take `COC(=O)c1ccc2c(c1)C(=O)N(C1CCCCC1)C2=O`: the max response was -13.1% (inactive).

As to `COC(=O)c1ccc(C(=S)N2CCOCC2)cc1`, the Potency was 15.8 µM (active).

Turning to `Cc1ccc(OCC(=O)Nc2ccc(N3CCCC3)cc2)cc1C`, the Potency was 15.8 µM (active).

As for `CCC(=O)N(Cc1cc(=O)[nH]c2ccccc12)C1CCCCC1`, the max response was -6.49% (inactive).

Regarding `CN1CCN(C(c2cccnc2)c2ccc3cccnc3c2O)CC1` (configuration not stated), the max response was -27.2% (inactive).

Regarding `Clc1ccc(-c2nnc(C3CCCCC3)o2)cc1`, the max response is -10.3% (inactive).

Take `O=C(Nc1nc2n(n1)C(c1ccccc1)CC(c1ccc(Cl)cc1)N2)c1ccco1` (configuration not stated): the max response was -20.1% (inactive).

On to `Cc1c(N/C=C/C(=O)c2cccs2)c(=O)n(-c2ccccc2)n1C`, for which the max response was -25.2% (inactive).

`COc1cccc(-c2nccc(NCc3ccccc3OC)n2)c1`: the Potency was 11.2 µM (active).

As for `CCOc1ccc(NS(=O)(=O)c2ccc3[nH]cc(C(=O)N(CC)CC)c(=O)c3c2)cc1`, the max response was -12.4% (inactive).

As for `CC(=O)NCCNc1ncncc1-c1ccc(N(C)C)cc1`, the max response is -61.2% (inactive).

For the compound `O=C(Nc1nnc(-c2ccccc2)o1)c1ccc(Cl)cc1`, the max response was -12.7% (inactive).

For `Cc1cc(Nc2nnnn2-c2ccccc2)n(-c2ccc(Cl)cc2)n1`, the max response was -13% (inactive).

As for `CCCCn1c(Cc2ccccc2)n[nH]c1=S`, the max response was -14.5% (inactive).

Consider `COc1ccc(NC(=O)CSc2nc(O)cc(=O)n2-c2ccccc2OC)cc1`, for which the max response is -13.4% (inactive).

On to `c1csc(C2Nc3cccc4cccc(c34)N2)c1`, for which the Potency was 8.91 µM (active).

Consider `COc1ccccc1CNc1ncncc1-c1ccoc1`, for which the Potency was 11.2 µM (active).

For `COc1ccccc1-n1c(SCC(=O)Nc2ccc(C)cc2)nc(O)cc1=O`, the max response is -8.11% (inactive).

Take `COc1cccc(-c2nc(NC3CCNCC3)c3ccccc3n2)c1`: the max response was -13.6% (inactive).

Consider `NC(=O)c1cccc2c3c([nH]c12)CCCC3`, for which the Potency is 10 µM (active).

Turning to `COc1ccc(OC)c(NC(=O)NC2(C(F)(F)F)Oc3ccccc3O2)c1`, the max response is -7.82% (inactive).

Take `O=C1C2C3CCCC3=C3CCCC3C2C(=O)N1c1cccc(Cl)c1` (configuration not stated): the Potency is 14.1 µM (active).
